In PubChem BioAssay AID588342 (National Center for Advancing Translational Sciences (NCATS), 2011):
Hit rate of the full screen: of about 360,000 compounds, about 25,000 (6.9%) were called active. Inconclusive results (about 9%) are left out. Only a selection was taken, and actives are over-represented in it overall. Unmarked numbers belong to inactive results. Calls follow the shape of the dose curve; as a rule, active = well fitted inhibition curve with a large enough effect; inconclusive = small, poorly fitted or top-dose-only effect; inactive = flat fitted curve, though single readings scatter.

Molecular target: Luciferin 4-monooxygenase (Photinus pyralis) (UniProt P08659)
Sequence (P08659 whole entry, looked up): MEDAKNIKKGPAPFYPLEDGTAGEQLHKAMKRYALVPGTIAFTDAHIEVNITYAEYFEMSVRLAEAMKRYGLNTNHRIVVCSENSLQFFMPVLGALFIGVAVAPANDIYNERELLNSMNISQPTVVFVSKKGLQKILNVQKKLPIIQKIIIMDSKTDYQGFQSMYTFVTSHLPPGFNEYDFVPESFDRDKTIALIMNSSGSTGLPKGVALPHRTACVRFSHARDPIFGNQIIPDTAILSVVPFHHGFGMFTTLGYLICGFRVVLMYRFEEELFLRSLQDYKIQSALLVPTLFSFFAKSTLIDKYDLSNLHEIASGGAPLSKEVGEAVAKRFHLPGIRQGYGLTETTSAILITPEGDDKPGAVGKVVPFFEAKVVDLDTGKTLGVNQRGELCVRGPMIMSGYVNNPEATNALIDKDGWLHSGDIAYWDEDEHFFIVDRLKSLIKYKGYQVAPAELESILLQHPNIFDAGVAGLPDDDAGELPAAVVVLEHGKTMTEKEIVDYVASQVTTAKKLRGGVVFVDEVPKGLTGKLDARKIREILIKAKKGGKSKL
Assay: qHTS profiling assay for firefly luciferase inhibitor/activator using purifed enzyme and Km concentrations of substrates (counterscreen for miR-21 project); also: nearly all actives have a fitted effect of over 55% in size;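 as to activity change, negative = inhibition: plate controls were vehicle for no effect and reference inhibitor for full effect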
Details: purified FLuc, luminescence inhibition; series mostly up to 57.5 µM; activity change, negative = inhibition: at the top concentration
From the text: MLPCN Grant: 1 R21 NS059478-01 (miR-21 grant) Assay Provider: NCGC NCGC Assay Overview: Firefly (Photinus pyralis) luciferase is one of the most commonly used transcriptional reporters for a number of reasons. It is considered one of the more dynamically responsive reporters -that is, responsive to changes in reporter transcription - as it requires no post-translational modifications and is enzymatically active directly after protein synthesis (Wood, 1998). Additionally, the half-life of the luciferase protein is short relative to other reporter-gene products (Wood, 1995). Whereas reporters with long half-lives potentially allow for increased signal due to accumulation of reporter-gene product, once accumulated in the cell, dynamic changes in reporter-gene expression may be difficult to detect(Fan and Wood, 2007; Almond et al., 2004). It has been shown that wild-type P. pyralis luciferase has a half-life of approximately […] hours in mammalian cells (Thompson et al., 1991). Firefly luciferase reporter-gene assays are also generally considered one of the most sensitive assay types (Wood, 1995; Wood, 1998). Although light produced in a bioluminescence reaction is of lower intensity than that produced during fluorescence emission, this is offset by little to no background light inherent to luminescent assays. Thus the luciferase reporter can be expressed at much lower levels than fluorescent proteins while still providing robust signal. # However, it was initially observed, in 1991, by Thompson et al., that compounds that resemble the substrates of firefly luciferase (FLuc) can act as competitive inhibitors of the enzyme, and that these compounds, upon interaction with luciferase in the cell, can actually stabilize the protein and increase its half-life. Accumulated intracellular FLuc protein can be measured as an increase in luminescence signal, upon addition of detection reagents (which contain high concentrations of FLuc substrates) commonly used in high-throughput screening. In cell-based reporter gene assays that use FLuc as the reporter gene to quantitate the potential influence of a given compound against the target biology, this apparent increase in luminescence can mistakenly be interpreted as identification of a compound that is active against the target of interest. This is the case for the miR-21 FLuc reporter gene assay used to identify inhibitors of the miR-21 pathway (PubChem AID 2289) - compounds of interest will inhibit miR-21 biogenesis/expression or activity, and are identified by causing an increase in luminescence, due to increased FLuc translation. However, FLuc inhibitory compounds that stabilize the FLuc protein will give an identical read-out, making it difficult to distinguish compounds that are active against the target from those active against FLuc. Previous profiling work to determine the prevalence of compounds that affect FLuc enzymatic activity (PubChem AID 411) identified that ~3% of the MLSMR library (then at ~72K) inhibited FLuc. […] Since the MLSMR had grown to ~350K compounds, and since it was expected that a significant percentage of compounds found active in the miR-21 FLuc assay would be FLuc inhibitors, the library was screened for activity against FLuc using a biochemical assay of purified FLuc and KM concentrations of FLuc substrates (D-luciferin and ATP).
NCGC Assay Protocol Summary: Reagents: 50mM Tris acetate, pH 7.5; 10mM Mg acetate; 10uM D-luciferin (Sigma #L9504); 10uM ATP; 0.01% Tween-20; 0.05% BSA; 10nM P. pyralis luciferase (Sigma #L9506) Control compounds used were two known firefly luciferase inhibitors (compounds (2) and (5) in Auld et al., 2010), and DMSO. […]

Compound	activity change, negative = inhibition [%]	Potency
CC(=O)c1ccc(NC(=O)C2CCN(S(=O)(=O)c3c(C)noc3/C=C/c3ccc(C)cc3)CC2)cc1	1.25	
Cn1sc(NC(=O)c2ccccc2)nc1=O		19 µM (active)
COC(=O)c1cnc(N2CCN(c3ccccc3OC)CC2)c2ccccc12	2.92	
Cc1cccc(C(=O)N2CCc3cc(CNC(=O)Cc4ccc(F)cc4)ccc32)c1	-24	
O=C(CSc1nc(-c2cccc(F)c2)[nH]c1-c1ccccc1)Nc1ccc2c(c1)OCO2	-13.3	
CCCCN(C(=O)C1=NN(c2cc(C)ccc2C)C(=O)CC1)c1c(N)n(CCC)c(=O)[nH]c1=O	-0.555	
COc1ccc(S(=O)(=O)NCc2cccn2Cc2cccc(C)c2)cc1Cl	-8.6	
CCN(Cc1ccccc1)Cc1c(O)ccc2c(=O)c(-c3ccc(Cl)cc3Cl)coc12	1.52	
Cc1c2cnn(-c3ccccc3)c(=O)c2c(C)n1C(C)C(=O)Nc1ccc(Br)cc1F (stereo not drawn)	-16.5	
COc1ccc(C(=O)NC2CCN(C(=S)NCCc3ccccc3)CC2)cc1	0.548	
CCOc1ccc(NC(=O)c2c(NC(=O)Cc3ccccc3)sc3c2CCC(C)C3)cc1 (stereo not drawn)	-16.8	
COc1ccc(C2Sc3ccccc3NC3=C2C(=O)c2ccccc23)c(OC)c1OC (stereo not drawn)	-0.461	
CCC1CCCCN1C(=O)Cn1c(=O)n(CCCCCC(=O)NCc2ccccc2)c(=O)c2sccc21 (stereo not drawn)	-16.2	
COc1cccc(NC(=O)CS(=O)(=O)c2cn(CC(=O)N3CCOCC3)c3ccccc23)c1	-3.28	
COc1ccc(NS(=O)(=O)c2cccc3nsnc23)cc1Cl	4.27	
C/C(=N/Nc1nc(-c2ccccc2)c(CC(=O)O)s1)c1ccccc1		5.36 µM (active)
Cc1cccc(N2CCN(C(=O)c3cnc(N4CCCC4)nc3C)CC2)c1C	2.04	
C/C(CC(=O)Nc1ccc(N(C)C)cc1)=N\NC(=O)c1ccccc1F	-0.398	
CN(CC(=O)Nc1ccc(Cl)cc1)CC(=O)Nc1cccc2ccccc12	2.54	
CCc1ccc(S(=O)(=O)n2ccnc2)cc1		inactive
O=C(CSCc1ccccc1)N1CCc2ccccc21		2.39 µM (active)
O=C(CSc1nnc(-c2ccncc2)n1-c1ccc(Cl)cc1)Nc1ccc(C(=O)O)cc1	-4.75	
O=C(CCc1ccccc1Cl)Nc1ccc(S(=O)(=O)Nc2nccs2)cc1	0.725	
Cc1nc(Nc2ccccc2F)c2nnn(Cc3ccccc3Cl)c2n1	-4.09	
CSc1ncc(Cl)c(C(=O)Nc2ccc(S(=O)(=O)N3CCCC(C)C3)cc2)n1 (stereo not drawn)	5.6	
COc1ccc(C2CC(c3ccc(C)cc3)Nc3ncnn32)cc1 (stereo not drawn)	2.33	

Compound	activity change, negative = inhibition [%]	Potency
COC(=O)c1ccc(N2CCOCC2)c(NC(=O)c2ccc3c(c2)OCCO3)c1	0.934	
Cc1ccc(-c2noc(CSc3nnnn3-c3ccccc3)n2)cc1	-3.75	
COC(=O)c1c(-c2ccc(C)cc2)csc1N	0.678	
Cc1nc(SCC(=O)N2CCN(c3ccccc3)CC2)[nH]c(=O)c1C	1.39	
COc1cc2ccccc2cc1C(=O)Nc1ccccc1C		8.49 µM (active)
Cc1ccc(C(=O)NC(=S)Nc2ccccc2C)cc1		19 µM (active)
CC(C)n1c(=O)[nH]c2cc(C(=O)Nc3ccccc3)ccc21	-1.1	
Cn1cncc1COC(=O)c1ccc(Cl)cc1	1.25	
O=C(c1ccccc1)N1CCC(CC2CC(c3ccc(Cl)cc3)=NO2)(C(=O)NCC2CCCCC2)CC1 (stereo not drawn)	-0.0551	
Cc1ccc(-c2csc(NC(=O)C3=COCCO3)n2)cc1C		6.75 µM (active)
Cc1ccnc(SCC(N)=O)n1	-2.98	
Cc1ccc(-n2nc3ccc(NC(=O)/C=C/c4ccco4)cc3n2)cc1C		9.53 µM (active)
CCC1=Nc2cc(C(=O)NCCCOC(C)C)ccc2Sc2ccc(C)cc21	-18	
CCCNC(=O)C1CCC(Cn2c(=O)c3sccc3n(Cc3ccccc3F)c2=O)CC1 (stereo not drawn)	-0.991	
CN(C)c1cc[n+](Cc2ccccc2)cc1	-1.97	
COC(=O)[C@H](CCSC)NC(=O)Nc1ccc(OC)cc1	0.815	
O=C(Nc1ccc2nc(SCC(=O)N3CCCc4ccccc43)sc2c1)c1ccc(Cl)cc1	-16.4	
CN(C(=O)C1CCOC1)c1nnc(-c2cccnc2)s1 (stereo not drawn)	3.31	
Cc1ccc(OCCOc2cccc(/C=N/NC(N)=O)c2)cc1	-15.1	
COc1ccccc1-c1nnc(C2CCN(C(=O)c3ccc(Cl)cc3)CC2)o1	-0.92	
CCc1ccc(NC(=O)COC(=O)c2cccs2)cc1		6.75 µM (active)
CCc1noc(C)c1C(=O)Nc1nc(-c2ccccc2)cs1		19 µM (active)
COc1ccc(N2CCN(C(=O)COc3ccc4c(C)cc(=O)oc4c3)CC2)cc1	1.41	
CSc1ccc(/C=C/C(=O)NC23CC4CC(CC(C4)C2)C3)cc1		13.5 µM (active)
COc1ccccc1Cc1nc2ccccc2nc1SCC(=O)N1CCCc2ccccc21	1.12	
O=C(Nc1ccc2c(c1)CCC2)c1ccc(Br)s1		1.9 µM (active)

Compound	activity change, negative = inhibition [%]	Potency
Cc1ccc(S(=O)(=O)N(NC2=NS(=O)(=O)c3ccccc32)C(=O)c2ccccc2)cc1	7.5	
CCOc1ccc(NC(=S)N2CCCCCC2)cc1	-7.6	
Cc1cc2c(cc1S(=O)(=O)CCC(=O)Nc1ccc(OC(F)(F)F)cc1)OCC(=O)N2	-15.7	
Cc1ccc(-n2c(SCC(=O)N3c4ccccc4Sc4ccccc43)nnc2-c2ccncc2)cc1	0.549	
O=C(NC1CC(=O)N(c2ccc(Cl)cc2)C1)C1CCCC1 (stereo not drawn)	-5.39	
Cn1c(Nc2cccc(Cl)c2)nc2ccccc21		26.9 µM (active)
COc1cccc(N2CCN(C(=O)CCCCCn3c(=O)[nH]c4ccccc4c3=O)CC2)c1	5.13	
O=C(NCC(c1ccco1)S(=O)(=O)c1cccs1)c1ccc(F)cc1 (stereo not drawn)	-1.13	
Cc1ccccc1OCC(=O)Nc1ccc(N2CCN(C(=O)C(C)C)CC2)c(Cl)c1	4.38	
O=C1Cc2cc(S(=O)(=O)Nc3ccc(OC(F)(F)F)cc3)cc3c2N1CCC3	3.14	
O=C(Nc1ccncc1)c1ccc(Cl)c([N+](=O)[O-])c1	-2.44	
N#Cc1ccc(-c2cccs2)nc1SCc1ccc(Br)cc1	-2.78	
CC(C)c1ccc(NC(=O)Cn2nnc(C(=O)NCCc3ccccc3)c2N)cc1	-5.02	
Cc1ccc2nc(-c3ccccn3)cc(C(=O)Nc3ccc4c(c3)OCO4)c2c1	-4.26	
Cc1ccc2nc(-c3ccc(SCC(=O)Nc4cc(C)on4)nc3)[nH]c2c1		0.757 µM (active)
COc1ccc(OC)c(NC(=O)CSC2=Nc3ccccc3C3=NC(CC(=O)NCCc4ccccc4)C(=O)N23)c1 (stereo not drawn)	-9.66	
O=C(Cc1nn[nH]n1)NCCC1=CCCCC1	-0.697	
CCOC(=O)CNC(=O)CSc1nc2cccnc2n1CC	1.81	
COc1ccc(OC)c(-n2nnc(-c3nc(-c4cc(OC)c(OC)c(OC)c4)no3)c2C)c1	-1.25	
Cc1ccc(-n2c(SCC(=O)Nc3ccc4c(c3)OCO4)nnc2-c2ccoc2C)cc1	-0.842	
CCCOC(=O)c1c(NC(=O)c2cc3nc(-c4ccc(OC)cc4)cc(C(F)(F)F)n3n2)sc2c1CCCC2	-5.72	
O=C1CC(c2ccc(F)cc2F)c2cc3c(cc2N1)OCO3 (stereo not drawn)	-7.02	
O=C(Nc1ccccc1)Nc1ccccc1C(=O)NCc1ccco1		15.1 µM (active)
Cc1ccc(-c2noc(CSc3nnc(-c4ccncc4)n3-c3ccc(F)cc3)n2)cc1	-3.39	
CC1CCCN(CC(O)COc2ccc3c(c2)OCO3)C1 (stereo not drawn)	1.9	
CC(=O)c1nn(-c2cccc(Br)c2)cc1C(=O)c1cccc2ccccc12	-2.37	

Compound	activity change, negative = inhibition [%]	Potency
CCC(C(=O)Nc1cccc(-c2nc3cccnc3s2)c1C)c1ccccc1 (stereo not drawn)	-0.908	
O=C(Nc1ccc(C(=O)O)c(O)c1)c1ccccc1		15.1 µM (active)
Cc1ccc(-c2nn(-c3cccc(F)c3)cc2CNCCc2ccncc2)o1		15.1 µM (active)
CN(CC(=O)Nc1cccc(F)c1)CC(=O)Nc1cccc([N+](=O)[O-])c1	6.15	
COCC(=O)N=Nc1c(O)[nH]c2ccccc12	1.4	
S=C(Cc1ccc(Cl)cc1)N1CCOCC1	-1.16	
COc1ccccc1-c1oc2ccccc2c1C#CCCCCO	-2.19	
O=C(Nc1ccccc1C(F)(F)F)c1cc(-c2ccc(O)cc2)on1		26.9 µM (active)
O=C(CNc1ccccc1N1CCCC1=O)Nc1cc(Cl)ccc1-n1cncn1	4.94	
COc1ccc(OC)c(CNC(=O)CN2C(=O)CCn3nc(-c4cn(C)c5ccccc45)cc32)c1	0.0113	
COc1ccc(C)cc1NC(=O)CCCN1C(=O)NC(C)(C)C1=O	5.36	
CCOCCCNC(=O)c1ccc2nc(CCc3ccccc3)oc2c1	-12.1	
CC(C)Oc1ccc(/C=C(\NC(=O)/C=C/c2ccco2)C(=O)NCCc2nc3ccccc3[nH]2)cc1	7.21	
COc1ccc(N2CCN(S(=O)(=O)CCNC(=O)C(c3ccccc3)c3ccccc3)CC2)cc1	7.73	
CCc1cc2c(N3CCN(c4nnc(CC)s4)CC3)ncnc2s1	-1.27	
Cc1cccc(NC(=O)c2ccccc2NC(=O)C(C)(C)C)n1	12.6	
COc1ccc(CN2CCN(C(=O)c3cc(C4CC4)nn3-c3ccccc3)CC2)cc1F	-2.79	
CCOC(=O)Cc1csc(NC(=O)CSc2nc(C)cc(=O)[nH]2)n1	-11	
Cc1ccc(-c2cc(N)n(Cc3cccc(Cl)c3)n2)cc1	-7.16	
O=c1c2ccccc2nc2n1C1(CCCCC1)Cc1ccccc1-2	-1.54	
COc1ccc(-n2c(C)nc3c(cnn3-c3ccc(F)cc3)c2=O)cc1	3.47	
O=C1c2ccccc2C(=O)N1CCCc1nc(-c2ccccc2)no1	-2.23	
CC(C)(C)C1CCc2c(sc3nc(SCC(N)=O)nc(N)c23)C1 (stereo not drawn)		4.78 µM (active)
CCNCCC(=O)N1c2ccccc2Sc2ccc(NC(=O)OCC)cc21	2.62	
Cc1ccc(-c2csc(-c3cc(C)on3)n2)cc1		8.49 µM (active)
